Screening results as filed in PubChem BioAssay.
Compounds with a hit are over-represented: about 3.5% of the library has one in this group of screens.
FBW7 activator = human FBW7 E3 ligase activation, primary screen | Q969H0 | AlphaScreen FBW7–phospho-cyclin E peptide binding, activator screen | normalized activity (activation), % at 26.1 µM | actives 0.13% (n = 650,000); in the data active = normalized activity above about 1.9%;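 also: purified mutant Fbw7 with reduced substrate affinity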
GPR151 activ = activates the human receptor GPR151; Q8TDV0; PathHunter beta-arrestin GPR151 cells, luminescence; activation, % at 11.2 µM; actives 1% (n = 650,000); AID 1508602; in the data active = activation above about 4.9%
TEAD-YAP block = TEAD-YAP interaction inhibition; HEK-TIYL cells, TEAD-Gal4/YAP UAS-luciferase luminescence; inhibition, % at 9.12 µM; actives 1.4% (n = 640,000); AID 1259422; in the data active = inhibition above about 32%
MITF primary = human MITF inhibition, primary screen. O75030. AlphaScreen MITF homodimerization, bead proximity signal. inhibition, % at 2.6 µM. actives 0.91% (n = 650,000); in the data active = inhibition above about 50%
GPR151 confirm = human GPR151 activation, confirmation screen; 6,700 tested, under 10 active; GPR151 PathHunter beta-arrestin cells, luminescence, 90 min; % of EA-reagent control over plate median; shares compounds with GPR151 activ; activation, % at 11.2 µM;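 active = mean percent activation across replicates above the confirmation screen cutoff of 4.91%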
GPR119 counter = activates human GPR119 in a GPR151 counter-screen; shares compounds with GPR151 activ; GPR119 PathHunter beta-arrestin cells, luminescence, 90 min; 0 = compound-well median, 100 = enzyme-acceptor control; activation, % at 11.2 µM; actives 0.3% (n = 6,700); AID 1508611;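 active = mean percent activation in the counterscreen above 29.09%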;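 also: counterscreen on off-target GPR119 to flag nonselective hits from the GPR151 activator screen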
Target sequence (Q8TDV5 whole entry, looked up): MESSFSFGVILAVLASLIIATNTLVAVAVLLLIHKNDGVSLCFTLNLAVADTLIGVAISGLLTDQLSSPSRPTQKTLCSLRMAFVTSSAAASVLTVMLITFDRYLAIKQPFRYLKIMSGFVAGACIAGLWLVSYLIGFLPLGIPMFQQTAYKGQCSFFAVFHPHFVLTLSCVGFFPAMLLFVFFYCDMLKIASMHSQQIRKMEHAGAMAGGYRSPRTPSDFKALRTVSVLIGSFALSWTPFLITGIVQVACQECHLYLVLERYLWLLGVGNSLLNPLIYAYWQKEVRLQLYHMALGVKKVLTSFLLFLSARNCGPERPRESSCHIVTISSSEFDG
Of the large screens only hits and unclear results are named; the others gave an inactive call (follow-up assays come after a bar, where shown).

CCCCC(=O)NC(c1ccc(N(CC)CC)cc1)c1ccc2cccnc2c1O (stereo not drawn)	none
Nc1nc2nc(-c3cccs3)cc(C(F)(F)Cl)c2s1	none
CCOC(=O)C(C)N1C(=O)S/C(=C/c2cc(Cl)cc(OC)c2O)C1=O (stereo not drawn)	GPR151 activ 6.7 | GPR151 confirm inactive | GPR119 counter inactive
Cc1ccc(-n2cc(-c3ccccc3)c3c(NCc4ccccc4Cl)ncnc32)cc1	none
COC(=O)CN1C(=O)S/C(=C/c2cc(Cl)cc(OC)c2O)C1=O	GPR151 activ 5.2 | GPR151 confirm inactive | GPR119 counter inactive
CC(=O)N1CCc2cc(Br)cc(S(=O)(=O)NC3CCCc4ccccc43)c21 (stereo not drawn)	GPR151 activ 5.1 | GPR151 confirm inactive | GPR119 counter inactive
CCC/C(O)=C1\C(=O)CC(C)(C)C\C1=N/c1nc2ccccc2[nH]1	none
CN(C)c1ccc(/C=C2\SC(=Nc3ccc4ccccc4c3)N(C3CCCCC3)C2=O)cc1Br	none
COc1ccccc1NC(C)C(=O)N/N=C/c1cccc(OC)c1O (stereo not drawn)	none
O=C(NCCCN1CCOCC1)c1ccc2nc(-c3ccco3)c(-c3ccco3)nc2c1	none
CCOC(=O)c1sc2ncnc(Nc3cccc(C)c3)c2c1C	none
CC(C)N(CCNC(=O)c1cccc(NCCCN2CCCC2=O)c1)C(C)C	GPR151 activ 5.0 | GPR151 confirm inactive | GPR119 counter inactive
COc1ccc(/C=C2\N=C(c3ccc(Br)cc3)OC2=O)cc1OC(C)=O	none
CCOC(=O)N1CCN(C(=O)CN2C(=O)CC(C)(C)S(=O)(=O)c3ccccc32)CC1	GPR151 activ 5.9 | GPR151 confirm inactive | GPR119 counter inactive
CCOc1ccc(-n2c(-c3ccccc3)n[nH]c2=S)cc1	none
COCCn1c(=O)n(CC(=O)N2CCCCC2)c2cccnc21	none
CC1=C(C#N)C(=O)NC(=O)/C1=C\c1ccc(-c2cccc(C(=O)OC(C)C)c2)o1	GPR151 activ 5.0 | GPR151 confirm inactive | GPR119 counter inactive
COc1ccccc1CN[C@H]1C[C@H]2C(=O)N[C@@H](CC(C)C)C(=O)N2C1	GPR151 activ 6.1 | GPR151 confirm inactive | GPR119 counter inactive
O=C(Nc1ccc2[nH]ncc2c1)c1ccc(O[C@H]2CCNC2)nc1	none
O=C(CC(NCCO)C(=O)O)Nc1ccccc1 (stereo not drawn)	GPR151 activ 6.8 | GPR151 confirm inactive | GPR119 counter inactive
Cc1ccsc1/C=C1\SC(=N)N(c2ccc(F)cc2)C1=O	GPR151 activ 23 | GPR151 confirm inactive | GPR119 counter inactive
CCOCC(=O)Nc1cc([N+](=O)[O-])ccc1OC	none
O=C(Nc1cccnc1)c1cccs1	GPR151 activ 8.9, TEAD-YAP block 40 | GPR151 confirm inactive | GPR119 counter inactive
CC(=O)c1ccc(OCC(=O)Nc2ccccc2)cc1	GPR151 activ 5.8 | GPR151 confirm inactive | GPR119 counter inactive
NC(CC(=O)O)C(=O)O (stereo not drawn)	GPR151 activ 7.8 | GPR151 confirm inactive | GPR119 counter inactive
Cc1ccc(-c2cnc3c(Nc4ccc5[nH]ccc5c4)nccn23)cc1	none
COc1ccc(Cl)cc1NC(=O)Nc1cccc([N+](=O)[O-])c1C	GPR151 activ 8.3 | GPR151 confirm inactive | GPR119 counter inactive
Cc1cc(C)n2c(SCCO)nnc2n1	GPR151 activ 5.6 | GPR151 confirm inactive | GPR119 counter inactive
COC(=O)C1=C(O)/C(=C/c2cc(C)n(-c3cc(C)ccc3C)c2C)N=C1C	GPR151 activ 5.2 | GPR151 confirm inactive | GPR119 counter inactive
CCOC(=O)C1=C(C)NC2=C(C(=O)CC(c3ccc(OC)c(OC)c3)C2)C1c1cccc([N+](=O)[O-])c1 (stereo not drawn)	none
CCOC(=O)c1c(-c2ccccc2)csc1NC(=O)CC	none
CCCCNC(=O)C1C2C=CC3(CN(Cc4ccccc4Cl)C(=O)C13)O2 (stereo not drawn)	GPR151 activ 5.7 | GPR151 confirm inactive | GPR119 counter inactive
Cc1cc(-c2cccnc2)c(C#N)c(SCC(=O)n2nc(C)cc2C)n1	none
O=C(CCCCC(=O)Nc1ccc2c(c1)OCCO2)Nc1ccc2c(c1)OCCO2	GPR151 activ 5.1 | GPR151 confirm inactive | GPR119 counter inactive
Nn1c(SCc2ccc(Cl)cc2)nnc1-c1ccccc1	none
CC(=O)c1ccc(NC(=O)Nc2ccc(CC(=O)O)cc2)cc1	GPR151 activ 6.6 | GPR151 confirm inactive | GPR119 counter inactive
Cc1ccc(Cl)cc1NC(=O)Cn1cnc2c(-c3ccccc3)csc2c1=O	GPR151 activ 7.3 | GPR151 confirm inactive | GPR119 counter inactive
NS(=O)(=O)c1ccc(NC(=O)CN2CCN(c3ccc([N+](=O)[O-])cc3)CC2)cc1	none
Cc1ccc(C2C(C#N)=C(N)Oc3n[nH]c(C)c32)s1 (stereo not drawn)	none
CC(C)(C)NC(=O)Cn1cc(S(=O)(=O)Cc2ccc(F)cc2)c2ccccc21	GPR151 activ 5.3 | GPR151 confirm inactive | GPR119 counter inactive
CC(=O)N(C)c1ccc(NC(=O)COc2cc(C)cc(C)c2)cc1	GPR151 activ 4.9 | GPR151 confirm inactive | GPR119 counter inactive
COCCC(=O)NC(C)c1nnc2n1CCN(Cc1ccc(OC)c3ccccc13)CC2 (stereo not drawn)	none
CCOC(=O)/C(C#N)=C/Nc1ccccc1NS(=O)(=O)c1cccc(C(C)=O)c1	none
CSc1nnc(-c2ccco2)n1-c1ccccc1	GPR151 activ 5.1 | GPR151 confirm inactive | GPR119 counter inactive
CN1CCOCCOCCOCCOCCOCC1	GPR151 activ 6.3 | GPR151 confirm inactive | GPR119 counter inactive
O=C(Nc1ccc(C(F)(F)F)cc1)c1cc(S(=O)(=O)NCCc2ccccc2)ccc1F	none
Cc1ccnc(NC(=O)NC2CC(=O)N(c3ccccc3)C2)c1 (stereo not drawn)	GPR151 activ 6.1 | GPR151 confirm inactive | GPR119 counter inactive
CNC(=O)/C(=C/c1cccc([N+](=O)[O-])c1)NC(=O)c1ccc(C(C)(C)C)cc1	GPR151 activ 6.0 | GPR151 confirm inactive | GPR119 counter inactive
O=C(/C=C/c1ccc(-c2ccc(Br)cc2)o1)N1CCOCC1	GPR151 activ 5.4 | GPR151 confirm inactive | GPR119 counter inactive
CCCN(CCC)S(=O)(=O)c1ccc(NC(=O)CCc2ccccc2)cc1	GPR151 activ 7.6 | GPR151 confirm inactive | GPR119 counter inactive
CC1=C(C(=O)N2CCOCC2)C(c2ccc(O)cc2)NC(=S)N1 (stereo not drawn)	GPR151 activ 8.8 | GPR151 confirm inactive | GPR119 counter inactive
